# Results from article PMC5540273 (PLoS ONE, 2017).
# Columns and labels:
# Details in all cases: concentration: 1 μM, replicates: in singlicate; n = 1
# MINK = system: T1, MINK
# T1 construct: gene MINK1
# MKK7 = system: MKK7
# MKNK1 = system: MKNK1
# MKNK2 = system: MKNK2
# MLCK = system: T2, MLCK
# T2 construct: gene MYLK3
# MLK1 = system: T3, MLK1
# T3 construct: gene MAP3K9
# MLK2 = system: MLK2
# MLK3 = system: MLK3
# MRCKA = system: MRCKA
# MRCKB = system: T4, MRCKB
# T4 construct: gene CDC42BPB
# MST1R = system: MST1R
# MST1 = system: T5, MST1
# T5 construct: gene STK4
# MST2 = system: T6, MST2
# T6 construct: gene STK3
# MST3 = system: T7, MST3
# T7 construct: gene STK24
# MST4 = system: MST4
# MTOR = system: MTOR
# MUSK = system: MUSK
# MYLK2 = system: MYLK2
# MYLK4 = system: MYLK4
# MYLK = system: MYLK
# 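Note: KINOMEscan kinase panel screen.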
SMILES,%Inh (MINK) [%],%Inh (MKK7) [%],%Inh (MKNK1) [%],%Inh (MKNK2) [%],%Inh (MLCK) [%],%Inh (MLK1) [%],%Inh (MLK2) [%],%Inh (MLK3) [%],%Inh (MRCKA) [%],%Inh (MRCKB) [%],%Inh (MST1R) [%],%Inh (MST1) [%],%Inh (MST2) [%],%Inh (MST3) [%],%Inh (MST4) [%],%Inh (MTOR) [%],%Inh (MUSK) [%],%Inh (MYLK2) [%],%Inh (MYLK4) [%],%Inh (MYLK) [%]
CNCc1ccc2nc(NC(=O)c3ccc(C(C)(C)C)cc3)cn2c1,53,8,17,10,14,8,0,6,6,14,18,16,25,7,24,2,0,7,1,24
CC(C)c1ccc(O)cc1Nc1ccnc2ccc(C(F)(F)F)cc12 [GW482059],0,0,2,10,0,0,5,13,0,0,0,0,0,0,0,6,3,3,0,3
Cl.Cl.Cl.N#Cc1ccc(CCNc2nccc(-c3cccc(CN4CCNCC4)c3)n2)cc1 [GSK2137462],3,0,46,2,0,0,0,0,48,19,37,0,0,18,0,0,14,12,38,35
CC(=O)c1cccc(NC(=O)NC2CCN(c3ccnc(Nc4ccc(F)cc4)n3)C2)c1 (centres unmarked) [GSK1379710],11,0,27,0,0,0,0,3,20,0,31,0,22,3,0,21,8,0,21,11
COc1ccc(Nc2nccc(N3CCC(NC(=O)C(C)c4ccc(Cl)cc4)C3)n2)cc1 (centres unmarked) [GSK1379735],1,10,12,2,14,0,43,21,15,2,39,44,26,0,3,26,24,3,2,11
CCCCc1nn2ncccc2c1-c1ccnc(NC2CC2)n1 [GW684374],7,0,0,0,0,0,0,0,0,0,38,0,15,0,0,5,19,0,52,0
O=C(Nc1n[nH]c2nc(-c3ccco3)c(Br)cc12)C1CCN(Cc2ccccc2)C1.O=C(O)[C@H](O)[C@@H](O)C(=O)O (centres unmarked) [SB-742034],15,0,0,27,25,8,20,9,0,0,7,0,46,13,9,0,0,89,25,3
NS(=O)(=O)c1cccc(N/C=C2\C(=O)Nc3ccc(S(=O)(=O)Cc4c(Cl)cccc4Cl)cc32)c1 [GSK398099],80,0,0,12,0,0,0,0,15,0,17,0,1,0,0,11,7,0,1,18
Fc1ccc(-c2nn3cccc(F)c3c2-c2ccncc2)cc1 [GW475620],27,16,0,0,0,2,31,18,23,34,18,30,0,0,0,20,11,0,0,14
COc1ccc(CSc2nnc(-c3ccc4nccn4c3)o2)cc1C(F)(F)F,12,0,0,0,2,0,4,3,3,20,0,0,0,15,7,0,9,8,21,0
Cc1ccc(-c2nc(Nc3ccncc3)c3ccccc3n2)s1 [GSK189015],2,0,5,17,14,6,49,5,24,21,37,6,21,11,5,10,17,26,7,19
O=C(Nc1n[nH]c2nc(-c3cccs3)c(Br)cc12)C1CC1 [SB-735297],28,0,46,39,90,0,0,0,16,0,0,3,4,0,5,0,0,99.4,29,29
CNc1nc(-c2ccc3c(N)n[nH]c3c2)cc(N2C[C@@H](C(=O)Nc3ccccc3)CC[C@H]2C)n1 [GSK2298859],0,0,0,0,0,0,0,28,10,0,26,0,0,0,4,3,0,9,0,11
Cc1ccc(NC(=O)c2ccc(Cl)cc2)cc1-c1ccc(C(=O)Nc2ccncc2)cc1 [GSK1398467],0,0,0,12,0,0,9,15,9,3,28,9,0,4,0,0,2,0,0,2
COc1ccc(Nc2nccc(-c3ccc(NC(=O)c4cc5cc(F)ccc5[nH]4)cc3)n2)cc1 [GSK1229496],4,0,14,0,0,0,0,0,17,0,7,0,0,0,0,20,0,0,28,6
Nc1cccc(-c2ccc3c(N)n[nH]c3c2)n1 [GSK2192730],50,0,13,61,76,0,0,0,0,0,33,0,21,9,0,15,4,90,72,34
